Measured values reported in PubChem BioAssay (NCI).
This is part of a sample that, as a whole, favours compounds with a hit. Of some 79,000 tested, about 15% had one in any assay. The source made the active and inactive calls. No stated cut-off is given here; in the data, active means growth inhibition above about 70%; inactive means the rest.

How the values were obtained:
[1] = NCI Yeast Anticancer Drug Screen. Data for the rad50 strain (AID 155);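 further: 0% = growth of vehicle-only cultures of the same strain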; conditions: S. cerevisiae rad50 strain growth inhibition; at 50.0 µM; active compounds read high
Procedure, shortened: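 Cells are treated with compound, grown, and their growth is then scored against vehicle-only cultures of the same repair-deficient yeast strain.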

[2] = NCI Yeast Anticancer Drug Screen. Data for the mec2-1 strain (AID 157); conditions: S. cerevisiae mec2-1 strain, at 50.0 µM, active compounds read high
Procedure, shortened: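 Strain: mec2-1 (DNA repair/cell cycle alteration). Compound exposure, then growth measured; inhibition expressed relative to vehicle.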

[3] = NCI Yeast Anticancer Drug Screen. Data for the sgs1 mgt1 strain (AID 161);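 further: 0% = growth of cultures given vehicle only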; conditions: S. cerevisiae sgs1 mgt1 strain, at 50.0 µM, active compounds read high
Procedure, shortened: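 Genetically altered yeast, compound exposure, growth inhibition relative to vehicle.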

[4] = NCI Yeast Anticancer Drug Screen. Data for the cln2 rad14 strain (AID 165);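 further: 0% = growth equal to vehicle treated cultures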; conditions: S. cerevisiae cln2 rad14 strain, at 50.0 µM, active compounds read high
Procedure, shortened: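 Compounds are applied to the cln2 rad14 yeast strain, and growth is then compared with that of vehicle-treated cultures to give inhibition.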

[5] = NCI Yeast Anticancer Drug Screen. Data for the bub3 strain (AID 167); conditions: S. cerevisiae bub3 mutant strain, at 50.0 µM, active compounds read high
Procedure, shortened: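 Part of a panel of yeast mutants defective in DNA damage repair or cell cycle regulation. Each strain is grown with compound, and inhibition is calculated relative to solvent-treated cultures.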

[6] = NCI Yeast Anticancer Drug Screen. Data for the mlh1 rad18 strain (AID 175); conditions: S. cerevisiae mlh1 rad18 strain growth inhibition; at 50.0 µM; active compounds read high
Procedure, shortened: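 Read-out is yeast growth inhibition, calculated against vehicle-only controls. The compound was applied to a strain engineered with DNA damage repair alterations.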

Measured: growth inhibition

CC(C)C1CC(N(C)C)=CC(=O)N1 (stereo unspecified)
inactive: [1] -41.5% | [2] 5.95% | [3] 2.75% | [4] -14.4% | [5] 10.8% | [6] 10.9%

O=[N+]([O-])c1cccc2nc3ccccc3c(NCCc3ccccn3)c12
inactive: [1] 13.3% | [2] -19.9% | [3] 20.6% | [4] -32.4% | [5] -17.1% | [6] 13.8%

O=C1OC(c2ccccc2)=N/C1=C\c1cc2c(cc1Cl)OCO2
inactive: [1] 4.05% | [2] 11.7% | [3] 16.1% | [4] -25.3% | [5] -5.7% | [6] 20.1%

CC(C)(NC(=O)OCc1ccccc1)C(=O)OC(=O)C(C)(C)NC(=O)OCc1ccccc1
inactive: [1] -15.9% | [2] 21.1% | [3] 5.85% | [4] 13.8% | [5] 2.15% | [6] -19.4%

O=C1c2ccccc2C(=O)c2c(Nc3ccc(Nc4cccc5c4C(=O)c4ccccc4C5=O)c4c3C(=O)c3ccccc3C4=O)cccc21
inactive: [1] -28.4% | [2] -39% | [3] 4.7% | [4] -3.2% | [5] -19.3% | [6] -26.8%

NNc1cn[nH]c(=O)c1Cl
inactive: [1] -16.6% | [2] -28.2% | [3] -10.1% | [4] 4.4% | [5] -3.85% | [6] -26.4%

Brc1c(CCc2ccc3ccccc3c2Br)ccc2ccccc12
inactive: [1] 0.1% | [2] 10.2% | [3] 13.2% | [4] -6.75% | [5] -2.8% | [6] 19.6%

COc1ccc(C(C)(C)c2ccccc2)cc1
inactive: [1] -20.1% | [2] -45.1% | [3] -13.4% | [4] -19.9% | [5] -24.6% | [6] -18.6%

CCCCCCCCCCCCCCCCCCNC(=S)N(C)C
inactive: [1] 18.8% | [2] 0.2% | [3] 8.1% | [4] 1.25% | [5] 38.6% | [6] 5.05%

CCCCCN(CCCCC)C(=O)C(C)Br (stereo unspecified)
inactive: [1] -3.6% | [2] -12.9% | [3] 12.8% | [4] -12.9% | [5] 44.9% | [6] 3.1%

CN(C)CC(CN(C)C)C(=O)c1ccc(OC2OC(CO)C(O)C(O)C2O)cc1 (stereo unspecified)
inactive: [1] -4.95% | [2] -3.15% | [3] -18.4% | [4] 5.15% | [5] -9.35% | [6] 2.05%

O=[N+]([O-])c1ccc(C=NC23CC4CC(CC(C4)C2)C3)cc1
inactive: [1] -8.05% | [2] -11.1% | [3] -0.35% | [4] 14.2% | [5] 5.55% | [6] -3.9%

NC(CCCOS(=O)(=O)O)Cc1ccc2ccccc2c1 (stereo unspecified)
inactive: [1] -10.6% | [2] 9.35% | [3] 16.6% | [4] 10.2% | [5] 3.55% | [6] 8.9%

O=C(C/C(=C/c1ccccc1)[N+](=O)[O-])c1ccccc1
active: [1] 99.2% | [2] 99.2% | [3] 99.3% | [4] 98.8% | [5] 99% | [6] 98.8%

CC(=O)NNC(=S)/N=C\c1c(O)[nH]c(=O)[nH]c1=O
inactive: [1] -23.1% | [2] -30.1% | [3] -15.4% | [4] -0.6% | [5] -4% | [6] -9.85%

Cc1ccc(O)c(C2CC(C#N)CCN2C)c1 (stereo unspecified)
inactive: [1] -0.65% | [2] -12.2% | [3] -16.5% | [4] -6.35% | [5] -18.9% | [6] -7.3%

CC(C)c1ccc(OC(=O)Nc2c(Cl)cccc2Cl)cc1
inactive: [1] -18.4% | [2] -27.6% | [3] 5.95% | [4] 5.6% | [5] 7.2% | [6] -3.65%

CCc1c(Cc2[nH]c(Cc3[nH]c(C=O)c(C)c3CC)c(CC)c2CC)[nH]c(C=O)c1C
inactive: [1] 5.25% | [2] -7.5% | [3] -5.85% | [4] -45.9% | [5] -0.75% | [6] -8.75%

c1ccc(C2CN3CCSC3=N2)cc1 (stereo unspecified)
inactive: [1] -30.4% | [2] -34.8% | [3] -19.1% | [4] 5.5% | [5] -12.2% | [6] -16.9%

CCOC(NC(=O)CC)(C(F)(F)F)C(F)(F)F
inactive: [1] 4.3% | [2] -24.6% | [3] -49.9% | [4] -3.4% | [5] 1.85% | [6] -36.9%

C/C(N=NC(=S)N1CCCCC1C)=C1\C=CC=CN1O (stereo unspecified)
inactive: [1] 49.2% | [2] 4.25% | [3] 54.7% | [5] 20.1% | [6] 20.6%
active: [4] 89.4%

Cc1ccc(N=Nc2c(N)ccc3ccccc23)cc1
active: [1] 90.5% | [2] 87.2% | [3] 89.6% | [4] 84.2% | [5] 87% | [6] 86.5%

CCOC(=O)c1ccc(NC(C)=O)cc1
inactive: [1] 18% | [2] 9.2% | [3] 9.3% | [4] -5.45% | [5] -4.45% | [6] 12.1%

CCc1cccc(CC)c1N=Cc1ccccc1O
inactive: [1] 32.8% | [2] 11% | [3] 21.6% | [4] 16.1% | [5] 10.8% | [6] 19%

CC(C)NC(=O)C(C(C)C)C(C)(C)C (stereo unspecified)
inactive: [1] -2.95% | [2] 5.25% | [3] 1.35% | [4] 12.1% | [5] 9.2% | [6] -2.15%

O=C(CC[n+]1ccccc1)NCCCCCCNC(=O)CC[n+]1ccccc1
inactive: [1] -17.9% | [2] -31.9% | [3] -23.5% | [4] 7.5% | [5] -17.4% | [6] -21.9%

CNc1nc(Cl)nc2c1nc(SC)n2-c1ccccc1
inactive: [1] 7.15% | [2] -17.8% | [3] 4.2% | [4] -13.2% | [5] 18.2% | [6] 17.4%

CC1(CO)OC(n2cnc3c(N)ncnc32)C(O)C1O (stereo unspecified)
inactive: [1] -25.8% | [2] -30.8% | [3] -52.6% | [4] -8.25% | [5] -14.7% | [6] -29.2%

CN(C)CCNCCN
inactive: [1] 4% | [2] -28.4% | [3] -6.2% | [4] -1.55% | [5] -9.75% | [6] -15.6%

CC(=O)O[C@]12CCCCC1C1(O)C(O)CCCC[C@H]12 (stereo partly specified)
inactive: [1] -41.8% | [2] -62.2% | [3] -65.5% | [4] -4.95% | [5] -20.6% | [6] -31.8%

NCCCC(=O)NCCCC(=O)O
inactive: [1] 19.9% | [2] -5.75% | [3] -2.25% | [4] -15.9% | [5] -6.75% | [6] 2%

C=C1C(C)C2C(Cc3ccccc3)NC(=O)C23OC(=O)/C=C\CC(=O)CCC(C)C/C=C/C3C1O (stereo unspecified)
active: [1] 91.4% | [2] 93.2% | [3] 93% | [4] 90.8% | [5] 90.8% | [6] 91.2%

O=C1NC(CN2CCC(O)CC2)C(=O)NC1CN1CCC(O)CC1 (stereo unspecified)
inactive: [1] 0.6% | [2] 7.7% | [3] -10.2% | [4] 2.4% | [5] -1.05% | [6] -0.35%

CC(=O)Nc1ccc(S(=O)(=O)N/N=c2/sc3ccccc3n2C)cc1N
inactive: [1] -4.6% | [2] -2.7% | [3] -3.8% | [4] 15.2% | [5] -8.75% | [6] 3.2%

O=C(O)c1ccc(C(=O)O)c(C(=O)O)c1.[NH-]C1CCCCC1[NH-].[Pd+2]
inactive: [1] 11.1% | [2] 5.2% | [3] 7.9% | [4] 10.6% | [5] 3.95% | [6] 9.65%

NC(=O)c1cc2ccccc2c2ccccc12
inactive: [1] 0.65% | [2] -23.8% | [3] -15.6% | [4] -33.3% | [5] -1% | [6] -3.85%

CC(=O)OC1COC(Cl)C(OC(C)=O)C1OC(C)=O (stereo unspecified)
inactive: [1] -4.95% | [2] -2.9% | [3] 0.1% | [4] 3.95% | [5] -8.95% | [6] 1.75%

Cc1c(C)c(CO)c(C)c(C)c1CO
inactive: [1] -15.8% | [2] -19.4% | [3] 15.8% | [4] 4.9% | [5] 12.1% | [6] -2.1%

CC(C)(O)c1cc(F)ccc1N
inactive: [1] -0.75% | [2] 11.3% | [3] -1.3% | [4] 15.3% | [5] 29.6% | [6] 8.3%

CC1=NN2C(c3ccc(Cl)cc3)=CSC2=NC(C)(C)C1
inactive: [1] 16.6% | [2] -16.9% | [3] -3.1% | [4] 5.8% | [5] -8.6% | [6] -13.2%

O=C(c1ccccc1)c1cc(Cl)ccc1NCC(O)COc1ccc(Cl)cc1 (stereo unspecified)
inactive: [1] -12.8% | [2] 7.05% | [3] -33% | [4] -12.6% | [5] -0.45% | [6] -10.1%
